PubChem BioAssay (EPA / NIEHS)
Records with an inconclusive call do not appear. The source made the active and inactive calls. The calls were made as follows, unless noted: active = hit-call score of the fitted dose curve at least 0.9, where 1 is the maximum; inactive = score below 0.9.

Tests used:
[1] = ATG_PBREM_CIS: Attagene CIS-FACTORIAL HepG2 Assay for human Phenobarbital-responsive Enhancer Module (PBREM) (AID 2282955); details: HepG2 PBREM cis-reporter, Attagene multiplexed transcription; actives raise or lower the signal
Method in brief: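 After a 24 h incubation with test chemical, transfected HepG2 cells yield total RNA; reporter-specific RT-PCR products are fluorescently labelled, HpaI-digested and resolved by capillary electrophoresis against ROX size standards.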

[2] = molecular target: Paired box protein Pax-6 (Homo sapiens) (UniProt P26367); assay: ATG_Pax6_CIS: Attagene CIS-FACTORIAL HepG2 Assay for human Paired Box 6 (PAX6) (AID 2282956); details: HepG2 CIS-FACTORIAL PAX6 reporter transcription, RNA readout; actives raise or lower the signal
Sequence of Paired box protein Pax-6 (Homo sapiens) (P26367 whole entry, looked up): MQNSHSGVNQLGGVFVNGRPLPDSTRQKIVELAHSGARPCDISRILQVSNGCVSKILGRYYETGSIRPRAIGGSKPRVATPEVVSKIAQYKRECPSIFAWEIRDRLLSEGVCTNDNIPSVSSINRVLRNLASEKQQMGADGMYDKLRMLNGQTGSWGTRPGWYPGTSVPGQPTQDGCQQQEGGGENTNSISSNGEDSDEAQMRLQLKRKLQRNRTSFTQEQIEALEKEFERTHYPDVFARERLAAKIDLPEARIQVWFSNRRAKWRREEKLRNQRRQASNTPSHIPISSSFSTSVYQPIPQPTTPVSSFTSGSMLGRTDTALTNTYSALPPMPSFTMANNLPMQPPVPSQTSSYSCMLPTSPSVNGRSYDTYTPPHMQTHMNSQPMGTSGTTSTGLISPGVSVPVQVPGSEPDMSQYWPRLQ
Method in brief: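 Transient MRTU transfection of HepG2 → compound exposure 24 h → TriZol RNA, oligo(dT) RT → PCR, 6-FAM primer extension, HpaI cut → capillary electrophoresis; activity fitted both directions against DMSO.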

[3] = ATG_PXRE_CIS: Attagene CIS-FACTORIAL HepG2 Assay for human Pregnane X Receptor Element (PXRE) (AID 2282957); details: HepG2 Attagene CIS-FACTORIAL PXRE reporter, mRNA; actives raise or lower the signal
Method in brief: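 Multiplexed cis-reporter assay in transiently transfected human HepG2 cells; 24 h chemical exposure. Reporter transcripts quantified by RT-PCR with fluorescent labeling and capillary electrophoresis.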

[4] = ATG_PPRE_CIS: Attagene CIS-FACTORIAL HepG2 Assay for human Peroxisome Proliferator-activated Response Element (PPRE) (AID 2282958); details: HepG2 PPRE cis-element reporter, Attagene transcription factor profiling; actives raise or lower the signal
Method in brief: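 Multiplexed reporter transcription units under cis-regulatory promoters were transfected into HepG2 cells to capture endogenous factor activity. A 24 h incubation preceded RNA isolation and fluorescent RT-PCR fragment analysis.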

[5] = ATG_Sox_CIS: Attagene CIS-FACTORIAL HepG2 Assay for human SRY-box transcription factor (SOX) (AID 2282960); details: HepG2 Attagene cis-factorial SOX reporter, mRNA; actives raise or lower the signal
Method in brief: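 After 24 h of chemical treatment, transfected HepG2 reporter cells are lysed for total RNA. Transcript levels come from RT-PCR with labelled primer extension and capillary electrophoresis, analysed bidirectionally versus DMSO.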

[6] = molecular target: Transcription factor Sp1 (Homo sapiens) (UniProt P08047); assay: ATG_Sp1_CIS: Attagene CIS-FACTORIAL HepG2 Assay for human Specificity Protein 1 (Sp1) (AID 2282961); details: HepG2 Sp1 cis-reporter transcription, actives raise or lower the signal
Sequence of Transcription factor Sp1 (Homo sapiens) (P08047 whole entry, looked up): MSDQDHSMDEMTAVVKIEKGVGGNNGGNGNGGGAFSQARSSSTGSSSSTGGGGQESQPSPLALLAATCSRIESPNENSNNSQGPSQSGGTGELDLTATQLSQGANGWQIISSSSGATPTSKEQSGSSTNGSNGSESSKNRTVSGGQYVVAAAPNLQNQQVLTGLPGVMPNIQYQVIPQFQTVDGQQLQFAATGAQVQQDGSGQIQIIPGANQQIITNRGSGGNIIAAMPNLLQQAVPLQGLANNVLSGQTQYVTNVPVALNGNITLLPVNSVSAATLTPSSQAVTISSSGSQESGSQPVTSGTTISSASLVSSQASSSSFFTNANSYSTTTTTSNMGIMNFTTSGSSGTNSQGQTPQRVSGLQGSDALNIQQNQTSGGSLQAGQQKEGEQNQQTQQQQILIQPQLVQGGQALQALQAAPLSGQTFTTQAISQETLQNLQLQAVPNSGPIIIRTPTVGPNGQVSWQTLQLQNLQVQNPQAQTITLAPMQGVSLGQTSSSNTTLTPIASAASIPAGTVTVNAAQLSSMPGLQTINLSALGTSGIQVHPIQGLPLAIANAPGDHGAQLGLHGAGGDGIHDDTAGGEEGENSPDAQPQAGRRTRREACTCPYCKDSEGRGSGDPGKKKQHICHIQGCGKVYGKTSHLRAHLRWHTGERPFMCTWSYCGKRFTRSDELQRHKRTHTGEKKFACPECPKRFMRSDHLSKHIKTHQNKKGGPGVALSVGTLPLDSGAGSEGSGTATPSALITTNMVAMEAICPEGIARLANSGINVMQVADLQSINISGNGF
Method in brief: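 Sp1-driven reporter mRNA, read as capillary electrophoresis fluorescence after RT-PCR, in transiently transfected HepG2 cells dosed for 24 h; signal change in either direction relative to DMSO.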

[7] = ATG_SREBP_CIS: Attagene CIS-FACTORIAL HepG2 Assay for human Sterol Regulatory Element Binding (SREBP) (AID 2282962); details: HepG2 Attagene cis-factorial SREBP reporter, mRNA; actives raise or lower the signal
Method in brief: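 Transfected HepG2 (cis-regulated reporter library, endogenous TFs) → compound 24 h → total RNA → oligo(dT) RT → reporter-specific PCR → FAM primer extension, HpaI cut → CE fluorescence. Fit bidirectional vs DMSO.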

[8] = molecular target: Signal transducer and activator of transcription 3 (Homo sapiens) (UniProt P40763); assay: ATG_STAT3_CIS: Attagene CIS-FACTORIAL HepG2 Assay for human Signal Transducer and Activator of Transcription 3 (STAT3) (AID 2282963); details: HepG2, Attagene cis-factorial STAT3 reporter transcription; actives raise or lower the signal
Sequence of Signal transducer and activator of transcription 3 (Homo sapiens) (P40763 whole entry, looked up): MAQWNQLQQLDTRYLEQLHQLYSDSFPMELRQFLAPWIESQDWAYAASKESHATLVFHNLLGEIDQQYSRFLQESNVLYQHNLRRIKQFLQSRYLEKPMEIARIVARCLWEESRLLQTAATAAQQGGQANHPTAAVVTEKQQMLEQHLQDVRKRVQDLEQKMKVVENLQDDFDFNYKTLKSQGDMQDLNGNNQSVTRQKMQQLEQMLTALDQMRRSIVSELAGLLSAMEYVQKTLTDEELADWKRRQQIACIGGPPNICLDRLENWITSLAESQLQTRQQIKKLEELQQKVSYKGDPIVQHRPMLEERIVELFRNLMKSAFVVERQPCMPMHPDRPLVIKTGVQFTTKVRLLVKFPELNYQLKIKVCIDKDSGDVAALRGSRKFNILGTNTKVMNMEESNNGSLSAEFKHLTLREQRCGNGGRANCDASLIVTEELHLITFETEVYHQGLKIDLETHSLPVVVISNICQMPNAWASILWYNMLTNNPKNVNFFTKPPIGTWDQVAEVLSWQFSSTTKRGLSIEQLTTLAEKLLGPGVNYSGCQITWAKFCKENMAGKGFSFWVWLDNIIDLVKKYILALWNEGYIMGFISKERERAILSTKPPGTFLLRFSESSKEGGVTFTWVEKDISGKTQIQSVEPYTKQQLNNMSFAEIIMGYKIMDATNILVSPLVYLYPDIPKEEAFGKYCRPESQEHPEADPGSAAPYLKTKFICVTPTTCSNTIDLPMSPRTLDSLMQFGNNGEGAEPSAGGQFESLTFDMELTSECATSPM
Method in brief: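 Values derive from bidirectional fits relative to DMSO of reporter mRNA levels, measured by RT-PCR with capillary electrophoresis, in HepG2 cells carrying transiently transfected cis-regulated reporter units and exposed 24 h.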

[9] = ATG_TA_CIS: Attagene CIS-FACTORIAL HepG2 Assay for human TA Basal Promoter (AID 2282964); details: HepG2 Attagene CIS-factorial TA basal promoter reporter; actives raise or lower the signal
Method in brief: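 HepG2 cells transiently transfected with multiple reporter units under cis promoter elements, reporting endogenous transcription factor activity; this endpoint tracks the TA basal promoter as background control. Reporter mRNA after 24 h dosing measured by RT-PCR/capillary electrophoresis; bidirectional fits versus DMSO.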

[10] = ATG_TCF_b_cat_CIS: Attagene CIS-FACTORIAL HepG2 Assay for human T-Cell-Factor with beta-catenin (TCF/b-cat) (AID 2282965); details: HepG2 TCF/beta-catenin cis-reporter transcription, actives raise or lower the signal
Method in brief: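 HepG2, transient MRTU transfection, cis-element-driven reporters (endogenous TFs). 24 h compound exposure. Readout: reporter mRNA by RT-PCR + 6-FAM primer extension, HpaI digest, capillary electrophoresis. Gain/loss fit vs DMSO baseline.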

[11] = ATG_TAL_CIS: Attagene CIS-FACTORIAL HepG2 Assay for human TAL Basal Promoter (AID 2282966); details: HepG2 Attagene cis-factorial TAL promoter reporter; actives raise or lower the signal;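 also: background control endpoint measuring basal TAL promoter reporter mRNA not a specific factor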
Method in brief: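 Steps: transfect HepG2 with multiple reporter transcription units; dose 24 h; isolate RNA, reverse-transcribe, PCR-amplify, label with 6-FAM, digest with HpaI; resolve by capillary electrophoresis. Bidirectional fitting against DMSO baseline.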

[12] = ATG_TGFb_CIS: Attagene CIS-FACTORIAL HepG2 Assay for human Transforming Growth Factor (TGF) (AID 2282967); details: HepG2 Attagene CIS TGFb reporter, mRNA transcription; actives raise or lower the signal
Method in brief: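 HepG2 cells transiently transfected with cis-promoter-driven multiple reporter units measure endogenous TF activity; reporter mRNA quantified at 24 h by RT-PCR, FAM labeling, HpaI digestion and capillary electrophoresis. Bidirectional fit vs DMSO.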

[13] = molecular target: Estrogen receptor (Homo sapiens) (UniProt P03372); assay: ATG_ERa_TRANS: Attagene TRANS-FACTORIAL HepG2 Assay for human Estrogen Receptor alpha (ERa) (AID 2282970; active = hit-call score of the fitted dose curve at least 0.9, where 1 is the maximum); details: HepG2 Attagene TRANS ERa GAL4 reporter, mRNA
Sequence of Estrogen receptor (Homo sapiens) (P03372 whole entry, looked up, the tested form may be a part): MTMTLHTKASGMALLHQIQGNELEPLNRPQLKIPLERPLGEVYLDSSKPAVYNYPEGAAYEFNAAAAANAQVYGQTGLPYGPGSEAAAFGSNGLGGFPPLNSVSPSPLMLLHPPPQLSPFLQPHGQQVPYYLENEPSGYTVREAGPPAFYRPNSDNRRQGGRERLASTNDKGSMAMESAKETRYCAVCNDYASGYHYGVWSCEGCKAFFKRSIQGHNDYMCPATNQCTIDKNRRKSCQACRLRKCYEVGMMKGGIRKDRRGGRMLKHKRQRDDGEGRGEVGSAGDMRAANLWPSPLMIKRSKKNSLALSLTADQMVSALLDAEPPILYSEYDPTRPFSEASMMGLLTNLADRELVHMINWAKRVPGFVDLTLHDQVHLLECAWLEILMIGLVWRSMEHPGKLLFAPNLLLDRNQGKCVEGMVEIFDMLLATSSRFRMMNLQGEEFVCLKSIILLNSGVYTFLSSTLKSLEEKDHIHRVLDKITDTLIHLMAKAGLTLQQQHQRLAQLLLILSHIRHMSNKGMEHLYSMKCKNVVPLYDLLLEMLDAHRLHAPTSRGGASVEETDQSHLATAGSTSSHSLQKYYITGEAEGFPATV
Method in brief: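 Multiplexed cell-based reporter format in HepG2: chimeric ERa-Gal4 protein drives GAL4-UAS reporter transcription. Fluorescent reporter mRNA quantified by capillary electrophoresis 24 hours after dosing; endpoint fitted as signal gain against DMSO.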

[14] = molecular target: X-box-binding protein 1 (Homo sapiens) (UniProt P17861); assay: ATG_Xbp1_CIS: Attagene CIS-FACTORIAL HepG2 Assay for human X-box Binding Protein 1 (XBP1) (AID 2282972); details: HepG2 XBP1 cis-element reporter, Attagene multiplex; actives raise or lower the signal
Sequence of X-box-binding protein 1 (Homo sapiens) (P17861 whole entry, looked up): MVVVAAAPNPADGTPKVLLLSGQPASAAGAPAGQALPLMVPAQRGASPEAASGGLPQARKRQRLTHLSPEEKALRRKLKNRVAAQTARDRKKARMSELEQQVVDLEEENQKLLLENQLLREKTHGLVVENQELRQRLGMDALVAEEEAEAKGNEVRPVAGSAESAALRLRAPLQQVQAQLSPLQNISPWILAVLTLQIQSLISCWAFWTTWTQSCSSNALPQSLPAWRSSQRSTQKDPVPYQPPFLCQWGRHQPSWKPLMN
Method in brief: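 HepG2, transient MRTU transfection (cis-promoter driven), 24 h compound exposure. Total RNA → oligo(dT) RT → PCR → 6-FAM labeling → HpaI cut → CE. Bidirectional fit vs DMSO.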

[15] = ATG_RORE_CIS: Attagene CIS-FACTORIAL HepG2 Assay for human RAR-related Orphan Receptor Element (RORE) (AID 2282959); details: HepG2 Attagene cis-factorial RORE reporter, mRNA; actives raise or lower the signal
Method in brief: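 Fluorescence intensity of reporter-specific cDNA fragments, separated by capillary electrophoresis, gives the signal. Source: HepG2 liver cells transiently transfected with cis-element reporters and exposed 24 h; DMSO-normalized bidirectional fit.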

[16] = ATG_VDRE_CIS: Attagene CIS-FACTORIAL HepG2 Assay for human Vitamin D Receptor Element (VDRE) (AID 2282968); details: HepG2 VDRE cis-reporter transcription, actives raise or lower the signal
Method in brief: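 Cell-based multiplexed reporter format in human liver HepG2 cells, 24 h post-dose. Fluorescence from capillary electrophoresis of reporter cDNA gives the signal, with DMSO as negative control and baseline.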

[17] = molecular target: Nuclear receptor subfamily 1 group I member 3 (Homo sapiens) (UniProt Q14994); assay: ATG_CAR_TRANS: Attagene TRANS-FACTORIAL HepG2 Assay for human Constitutive Androstane Receptor (CAR) (AID 2282969; active = hit-call score of the fitted dose curve at least 0.9, where 1 is the maximum;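 also: activators raise reporter mRNA above DMSO so AC50 marks induction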); details: HepG2 Attagene TRANS-FACTORIAL CAR reporter
Sequence of Nuclear receptor subfamily 1 group I member 3 (Homo sapiens) (Q14994 whole entry, looked up, the tested form may be a part): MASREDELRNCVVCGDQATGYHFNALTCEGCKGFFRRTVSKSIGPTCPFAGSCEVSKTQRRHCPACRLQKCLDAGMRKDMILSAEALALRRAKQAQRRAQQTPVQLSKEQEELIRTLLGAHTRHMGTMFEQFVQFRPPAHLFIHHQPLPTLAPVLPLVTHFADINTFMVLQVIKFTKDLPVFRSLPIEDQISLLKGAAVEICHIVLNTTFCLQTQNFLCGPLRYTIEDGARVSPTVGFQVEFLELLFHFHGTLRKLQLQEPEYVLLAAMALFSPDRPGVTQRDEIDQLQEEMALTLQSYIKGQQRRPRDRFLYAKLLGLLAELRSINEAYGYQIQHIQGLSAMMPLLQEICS
Method in brief: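 HepG2 cells transiently transfected with GAL4-UAS reporter units; TRANS format reads activity of exogenous chimeric NR-Gal4 protein. After 24 h dosing, reporter mRNA quantified by RT-PCR, 6-FAM labelling and capillary electrophoresis; gain of signal fitted against DMSO.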

[18] = molecular target: Steroid hormone receptor ERR1 (Homo sapiens) (UniProt P11474); assay: ATG_ERRa_TRANS: Attagene TRANS-FACTORIAL HepG2 Assay for human Estrogen-Related Receptor alpha (ERRa) (AID 2282971; active = hit-call score of the fitted dose curve at least 0.9, where 1 is the maximum); details: HepG2 Attagene TRANS reporter, ERRa transactivation
Sequence of Steroid hormone receptor ERR1 (Homo sapiens) (P11474 whole entry, looked up, the tested form may be a part): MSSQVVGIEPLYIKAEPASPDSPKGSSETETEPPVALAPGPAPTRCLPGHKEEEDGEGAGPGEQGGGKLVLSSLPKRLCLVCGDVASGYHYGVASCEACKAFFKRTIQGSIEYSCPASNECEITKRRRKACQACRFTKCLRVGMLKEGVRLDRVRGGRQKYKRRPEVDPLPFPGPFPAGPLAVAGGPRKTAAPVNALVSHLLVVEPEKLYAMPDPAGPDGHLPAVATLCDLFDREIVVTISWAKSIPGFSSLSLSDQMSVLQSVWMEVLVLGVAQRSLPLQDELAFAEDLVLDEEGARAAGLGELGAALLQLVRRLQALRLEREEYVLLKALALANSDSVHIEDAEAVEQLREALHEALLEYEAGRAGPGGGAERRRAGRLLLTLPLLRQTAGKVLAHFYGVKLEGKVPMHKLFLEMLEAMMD
Method in brief: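 Signal gain relative to DMSO for an ERRa-Gal4 chimeric receptor, read as reporter mRNA by RT-PCR/capillary electrophoresis. Human HepG2 liver cells, transient multiplex reporter transfection, 24 h chemical exposure.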

[19] = ATG_M_19_TRANS: Attagene TRANS-FACTORIAL HepG2 Assay for M19 Transcription Factor (Internal Marker) (AID 2282974; active = hit-call score of the fitted dose curve at least 0.9, where 1 is the maximum); details: HepG2 Attagene TRANS-FACTORIAL M19 internal marker reporter
Method in brief: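 Measured here: internal-marker reporter transcript from HepG2 cells transfected with MRTUs, harvested at 24 h. cDNA PCR products were 6-FAM labelled by primer extension, cut with HpaI for 2 h at 37 C, and resolved by CE.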

[20] = ATG_GAL4_TRANS: Attagene TRANS-FACTORIAL HepG2 Assay for GAL4 (Internal Marker) (AID 2282976; active = hit-call score of the fitted dose curve at least 0.9, where 1 is the maximum); details: HepG2 Attagene TRANS GAL4 internal marker reporter
Method in brief: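 Liver HepG2 line bearing multiplexed GAL4-UAS reporter constructs; 24 h chemical treatment. Transcripts were quantified as fluorescent fragments on capillary electrophoresis after RT-PCR and HpaI cut, with activity fitted upward from DMSO.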

SMILES: Cc1noc(NS(=O)(=O)c2ccc(N)cc2)c1C
- outcome [1]: inactive
- outcome [2]: inactive
- outcome [3]: inactive
- outcome [4]: inactive
- outcome [5]: inactive
- outcome [6]: inactive
- outcome [7]: inactive
- outcome [8]: inactive
- outcome [9]: inactive
- outcome [10]: inactive
- outcome [11]: inactive
- outcome [12]: inactive
- outcome [13]: inactive
- outcome [14]: inactive

SMILES: C=CC(=O)OCCCCCCCCCC
- outcome [1]: inactive
- outcome [2]: inactive
- AC50 [3]: 26.4 µM (active)
- outcome [15]: inactive
- outcome [5]: inactive
- outcome [6]: inactive
- outcome [7]: inactive
- outcome [8]: inactive
- outcome [9]: inactive
- outcome [10]: inactive
- outcome [11]: inactive
- outcome [12]: inactive
- outcome [16]: inactive
- outcome [17]: inactive
- outcome [13]: inactive
- outcome [18]: inactive
- outcome [14]: inactive
- outcome [19]: inactive
- outcome [20]: inactive

SMILES: CCOC(=O)OC(=O)OCC
- outcome [1]: inactive
- outcome [2]: inactive
- outcome [3]: inactive
- outcome [4]: inactive
- outcome [5]: inactive
- outcome [6]: inactive
- outcome [7]: inactive
- outcome [8]: inactive
- outcome [9]: inactive
- outcome [10]: inactive
- outcome [11]: inactive
- outcome [16]: inactive
- outcome [14]: inactive
- outcome [20]: inactive

SMILES: C=C1C[C@H]2[C@@H]3C=C(C)C4=CC(=O)CC[C@]4(C)[C@H]3CC[C@]2(C)[C@@]1(OC(C)=O)C(C)=O
- AC50 [1]: 113 µM (active)
- AC50 [2]: 63 µM (active)
- AC50 [3]: 3.44 µM (active)
- outcome [15]: inactive
- outcome [5]: inactive
- outcome [6]: inactive
- AC50 [7]: 63 µM (active)
- outcome [8]: inactive
- AC50 [9]: 50.8 µM (active)
- AC50 [10]: 18.9 µM (active)
- AC50 [11]: 52.8 µM (active)
- outcome [12]: inactive
- AC50 [14]: 88 µM (active)
- outcome [19]: inactive
- outcome [20]: inactive

SMILES: CCc1cccc(C)c1N(C(=O)CS(=O)(=O)O)C(C)COC (configuration not stated)
- outcome [1]: inactive
- outcome [2]: inactive
- AC50 [3]: 29.2 µM (active)
- outcome [4]: inactive
- outcome [5]: inactive
- outcome [6]: inactive
- outcome [7]: inactive
- outcome [8]: inactive
- outcome [9]: inactive
- outcome [11]: inactive
- outcome [12]: inactive
- outcome [16]: inactive
- AC50 [13]: 56.2 µM (active)
- outcome [14]: inactive
- outcome [20]: inactive

SMILES: Nc1cccc(N)n1
- outcome [1]: inactive
- outcome [2]: inactive
- outcome [3]: inactive
- outcome [4]: inactive
- outcome [15]: inactive
- outcome [6]: inactive
- outcome [7]: inactive
- outcome [8]: inactive
- outcome [9]: inactive
- outcome [10]: inactive
- outcome [11]: inactive
- outcome [12]: inactive
- outcome [16]: inactive
- outcome [14]: inactive
- outcome [20]: inactive

SMILES: CCOC(=O)[C@H](O)[C@@H](O)C(=O)OCC
- outcome [1]: inactive
- outcome [2]: inactive
- AC50 [3]: 52.4 µM (active)
- outcome [4]: inactive
- outcome [5]: inactive
- outcome [6]: inactive
- outcome [7]: inactive
- outcome [8]: inactive
- outcome [9]: inactive
- outcome [10]: inactive
- outcome [11]: inactive
- outcome [12]: inactive
- outcome [14]: inactive
- outcome [19]: inactive
- outcome [20]: inactive

SMILES: CC(C)(C)NC(=O)[C@H]1CC[C@H]2[C@@H]3CC[C@H]4NC(=O)C=C[C@]4(C)[C@H]3CC[C@]12C
- outcome [1]: inactive
- outcome [2]: inactive
- AC50 [3]: 14.1 µM (active)
- outcome [4]: inactive
- outcome [15]: inactive
- outcome [5]: inactive
- outcome [6]: inactive
- outcome [7]: inactive
- outcome [9]: inactive
- outcome [10]: inactive
- outcome [11]: inactive
- outcome [16]: inactive
- outcome [14]: inactive
- outcome [19]: inactive
- outcome [20]: inactive
